# Measured values published in PMC13494018.
# Unmarked numbers belong to inactive results. How the calls were made is not given here.
# Molecular target: CD276, Q5ZPR3
# Sequence (Q5ZPR3 whole entry): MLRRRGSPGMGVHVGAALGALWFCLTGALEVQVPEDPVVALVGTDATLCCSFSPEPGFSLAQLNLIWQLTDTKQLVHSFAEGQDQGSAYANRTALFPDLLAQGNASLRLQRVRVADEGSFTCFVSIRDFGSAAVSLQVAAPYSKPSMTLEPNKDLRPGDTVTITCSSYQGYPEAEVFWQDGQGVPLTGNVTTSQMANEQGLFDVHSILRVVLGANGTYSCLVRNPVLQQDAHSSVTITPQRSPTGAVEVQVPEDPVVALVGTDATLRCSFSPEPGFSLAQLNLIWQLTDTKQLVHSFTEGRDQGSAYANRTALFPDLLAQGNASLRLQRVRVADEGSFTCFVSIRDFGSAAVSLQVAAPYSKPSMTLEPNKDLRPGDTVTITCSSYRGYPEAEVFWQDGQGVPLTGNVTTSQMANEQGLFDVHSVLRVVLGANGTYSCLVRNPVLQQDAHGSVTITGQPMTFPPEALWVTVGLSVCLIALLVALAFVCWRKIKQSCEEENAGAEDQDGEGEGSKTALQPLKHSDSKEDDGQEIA
row,Binder,binding in a display sort
1,design_617_b3fadc1d-0db4-4da8-8433-818493aa2ab2_2043_dldesign_0_cycle1_af2pred (protein) DLVEKYREEALAEAEKLVKEGVSPEEAAEILMEKAREYFAQAAKASPEVAVKLIAKAEGYALAAKEIRERL,not found
2,design_618_d4ffd631-0ea2-432e-ba0f-bd3d6297b2a0_140_dldesign_0_cycle1_af2pred (protein) NEDLTKAGEKVVETQRTASEAARTSGDPAVAAEMNAIANAAIKALQAGVATGDYKTALETTEKLLKEAKAKLKEVK,not found
3,design_617_b3fadc1d-0db4-4da8-8433-818493aa2ab2_2347_dldesign_0_cycle1_af2pred (protein) AAAEQAAREALQGRALEKMKEYVDKLVALAKETGSEAALEAAQQVASLFTQAIIAAQQDLAAGRAALAQGEALAKAAIAALE,not found
4,design_617_b3fadc1d-0db4-4da8-8433-818493aa2ab2_2360_dldesign_0_cycle1_af2pred (protein) AAAQAQAQQIVDQTRAAVEEARAMAEDGATAAAAAERAAAVARQASAAIPQALAASPQIAGQLAQVALDATRVEAEARRNAA,not found
5,design_618_d4ffd631-0ea2-432e-ba0f-bd3d6297b2a0_165_dldesign_0_cycle1_af2pred (protein) AAAAAKVAVAAAKSMIKQAKKFLEEGEKSGDLKLVESAKKLAEQAKNLAKFAIANPATKEEGEKLEKEAEEVKKKAEEAEKKIK,not found
6,design_618_d4ffd631-0ea2-432e-ba0f-bd3d6297b2a0_220_dldesign_0_cycle1_af2pred (protein) DKEEAVKLAEEGAEVALKLADKRVGAVTAAAFRGLARSIRAAEDPEDIAKIAEVAKGMKAWAEAQLKATA,not found
7,design_617_b3fadc1d-0db4-4da8-8433-818493aa2ab2_1940_dldesign_0_cycle1_af2pred (protein) MEEYRARAEELLEKAKKAAEGENGVGDVGELAVEMAKLAAEAEKASPEAGAYARAALVEISQLAIEAAKRKAA,not found
8,design_618_d4ffd631-0ea2-432e-ba0f-bd3d6297b2a0_170_dldesign_0_cycle1_af2pred (protein) AAAAAAADAEAAALAKGFVEEAKKKIEALLKAGAPEEELLAEASRVAAKAIRTFAALGWNGSHAVAAVKAITEEAKKAIEKLRA,not found
9,design_617_b3fadc1d-0db4-4da8-8433-818493aa2ab2_2366_dldesign_0_cycle1_af2pred (protein) GLEKALKELKKVAEATAAAATAADPAMKPTADLLKKAAERAAAGDAETALANLNTILVLADSIAAVDPAAAKKLKEAAEKAIKIAR,not found
10,design_617_b3fadc1d-0db4-4da8-8433-818493aa2ab2_1885_dldesign_0_cycle1_af2pred (protein) AEAAKKGEEAVKKAEEAKKKAEAAAAKLPASVADPVKAAADALVASAKAHAEAGNTESAEATAEVLAGMAEGTKARADALAA,not found
11,design_617_b3fadc1d-0db4-4da8-8433-818493aa2ab2_2387_dldesign_0_cycle1_af2pred (protein) AAAAEGELLGKLIELARRASKLDPETANLILSGLGLYGVDPEAGVKKLLEAAELAKKAGHEELAKEIKELAEKLAAVSAA,not found
12,design_618_d4ffd631-0ea2-432e-ba0f-bd3d6297b2a0_400_dldesign_0_cycle1_af2pred (protein) SSSLIDRLTGIALKGLSIAQGVLDKVEAGEATPEEIEEGIKAAEESEKAAKELSKLLAAQPAASEYYKKLAERAKEYKEKLKKALA,not found
13,design_617_b3fadc1d-0db4-4da8-8433-818493aa2ab2_2293_dldesign_0_cycle1_af2pred (protein) AEEALKLLKEAKKKAEEALKLAEKGGDPEEIKALVNEALSLATKGSAQAVKHPEIAPLGNAVLGYAVDVAERVEELLKERE,not found
14,design_618_d4ffd631-0ea2-432e-ba0f-bd3d6297b2a0_93_dldesign_0_cycle1_af2pred (protein) MEEVKALIARAAELLAAAAADPSTAGEKVTEAIRLLAEAAALDPSIAPLANEAMALATRGLVTGPEGLAAAEEATKAVLEAV,not found
15,design_618_d4ffd631-0ea2-432e-ba0f-bd3d6297b2a0_110_dldesign_0_cycle1_af2pred (protein) AGAAAAEEIRALVDKAIADPATAPEYTARAAEIARAADPRLAGVGQAILAAAERLAAGSPEEAARHAAQMRELTDVVVATLLG,not found
16,design_617_b3fadc1d-0db4-4da8-8433-818493aa2ab2_1785_dldesign_0_cycle1_af2pred (protein) EAEEYYKKGKEYSAKGDELYKAGKYEEAIKYYQKAANYYSKASILLTKAGGDQEKIDEANANLAKALENLEKASRALREAREKEEK,not found
17,design_617_b3fadc1d-0db4-4da8-8433-818493aa2ab2_1817_dldesign_0_cycle1_af2pred (protein) AEEERMRAAIREIAAAAAAEVEAWAKAHPAADQAEWFAALQAAGEKAAEAMAAIDPRYAPEARALAMALGAGAVQRVKA,not found
18,design_618_d4ffd631-0ea2-432e-ba0f-bd3d6297b2a0_318_dldesign_0_cycle1_af2pred (protein) MEKKEELKKKAEEAIKKLKKLKEEGASPEEINKALAEAVELAKEAAEAGDSETANRLLSEAGRLSIEALKNHAA,not found
19,design_617_b3fadc1d-0db4-4da8-8433-818493aa2ab2_1993_dldesign_0_cycle1_af2pred (protein) PSVEEIGQALLDNLKKTLEEAVKASLEEAKGYAAQAAALYIGAHGASPEYGKQAEEIVKKAIKELEKKDPEKAKILKEAIEKAEALL,not found
